# Measured values taken from PubChem BioAssay (NCI).
# Values joined by “and” are separate entries in the source; they are usually repeats but may differ in a detail not shown here. Equal values may be shown once. This is part of a sample that, as a whole, favours compounds with a hit. Of some 79,000 tested, about 15% had one in any assay. Unmarked numbers belong to inactive results. Active and inactive are the calls of the source. Rule as the data show it: active = growth inhibition above about 70%; inactive = the rest.
# Key:
# [1] = NCI Yeast Anticancer Drug Screen. Data for the rad50 strain (AID 155);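 also: 0% = growth of vehicle-only cultures of the same strain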; conditions: S. cerevisiae rad50 strain growth inhibition, active compounds read high; at 50.0 µM unless noted
# Summary of the method: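 Vehicle-treated cultures provide the reference for the growth inhibition reported for compound-exposed, repair-deficient yeast.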
# [2] = NCI Yeast Anticancer Drug Screen. Data for the mec2-1 strain (AID 157); conditions: S. cerevisiae mec2-1 strain, active compounds read high; at 50.0 µM unless noted
# Summary of the method: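 Yeast mec2-1 mutant treated with compound. Readout: growth inhibition vs vehicle controls.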
# [3] = NCI Yeast Anticancer Drug Screen. Data for the sgs1 mgt1 strain (AID 161);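 also: 0% = growth of cultures given vehicle only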; conditions: S. cerevisiae sgs1 mgt1 strain, active compounds read high; at 50.0 µM unless noted
# Summary of the method: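 Genetically altered yeast, compound exposure, growth inhibition relative to vehicle.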
# [4] = NCI Yeast Anticancer Drug Screen. Data for the cln2 rad14 strain (AID 165);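 also: 0% = growth equal to vehicle treated cultures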; conditions: S. cerevisiae cln2 rad14 strain, active compounds read high; at 50.0 µM unless noted
# Summary of the method: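 cln2 rad14 yeast strain; compound exposure; growth inhibition read vs vehicle controls.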
# [5] = NCI Yeast Anticancer Drug Screen. Data for the bub3 strain (AID 167); conditions: S. cerevisiae bub3 mutant strain, active compounds read high; at 50.0 µM unless noted
# Summary of the method: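 Mutant yeast screening strain plus compound; vehicle-treated cultures serve as the 0% inhibition reference.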
# [6] = NCI Yeast Anticancer Drug Screen. Data for the mlh1 rad18 strain (AID 175); conditions: S. cerevisiae mlh1 rad18 strain growth inhibition, active compounds read high; at 50.0 µM unless noted
# Summary of the method: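 Yeast w/ defined DNA-repair lesions; compound exposure; growth vs vehicle controls → % inhibition.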
SMILES,growth inhibition [1],growth inhibition [2],growth inhibition [3],growth inhibition [4],growth inhibition [5],growth inhibition [6]
CC(CO)Cc1ccccc1 (centres undefined),-1.85%,-12.8%,-11.2%,7.45%,-3.7%,-9.7%
CCOC(=O)c1ccc(-c2ccc(Cl)cc2)[nH]1,-7.3%,0%,-3%,2.45%,34%,3.2%
CC1(C)SC(c2ccccc2)SC(c2ccccc2)S1 (centres undefined),13.7%,1.4%,-3.3%,3.25%,-0.8%,17.4%
O=c1cc(CBr)c2ccc(O)cc2o1,-34.1%,2.55%,-23.8%,8.3%,-18.2%,-44.5%
CN(C)Cc1cc(-c2c(Cl)cccc2Cl)no1,-18.8%,-10.5%,-10.4%,4%,7.1%,-13.6%
CC(Cl)S(=O)(=O)c1ccccc1 (centres undefined),7.45%,-4.05%,-17.9%,-42.5%,8.35%,-14.3%
C=C(NC(=O)C(=C)NC(=O)c1csc(C2=NC3c4csc(n4)C4NC(=O)c5csc(n5)C(C(C)(O)C(C)O)NC(=O)C5CSC(=N5)/C(=C/C)NC(=O)C(C(C)O)NC(=O)c5csc(n5)C3(CC2)NC(=O)C(C)NC(=O)C(=C)NC(=O)C(C)NC(=O)C(C(C)CC)NC2C=Cc3c(C(C)O)cc(nc3C2O)C(=O)OC4C)n1)C(N)=O (centres undefined),11.9% and 15.1%,10.8% and -10.4%,13.8% and 18.1%,29.5% and 23.2%,34.2% and 32.5%,13.2% and 36.2%
O=C1OC2C(O)C(CO)OC2n2c1cc(=O)[nH]c2=O (centres undefined),2.55%,13.9%,9.4%,-4.15%,3.5%,-5.35%
[O-]c1nn(-c2ccccc2)n[n+]1-c1ccccc1,-2.4%,-12.4%,-0.55%,-25%,-10.8%,-10%
CCOC(=O)c1ccc(NC(=O)Nc2ccc(F)cc2)cc1,3.5%,-0.5%,1%,12.5%,32.5%,5.55%
C[N+](C)(C)CC1CCC/C1=N\OC(=O)c1ccccc1 (centres undefined),-17.8%,1.85%,11.8%,12.8%,14.2%,-2.7%
CC(C)CCC[C@@H](C)[C@H]1CC[C@H]2[C@@H]3CCC4=CC(=O)NCC[C@]4(C)[C@H]3CC[C@]12C,12.8%,-3.25%,34.6%,27.2%,-9.35%,15.9%
CCCCC(CC)OC(=O)c1ccccc1C (centres undefined),-8.05%,-4.55%,0.5%,-30.9%,-1.4%,-23.8%
O=C(NNC(=O)c1ccc2ccccc2c1)c1ccc(Cl)cc1,-19.2%,-51%,-11%,3.55%,-13.6%,-9.75%
CCCC(=O)CC(=O)Nc1ccccc1,2.9%,-6.3%,-14.9%,-23.9%,-17.6%,11.2%
Oc1cc(O)c2cc(O)c(-c3ccc(O)c(O)c3)[o+]c2c1,11.4%,2.2%,23.4%,4.1%,31.1%,28.1%
O=C(O)C1(O)CCCCC1,-4.85% and 6.9%,-2.45% and 9%,-7.35% and -1.65%,-21.2% and 16.4%,-7.2% and 19.6%,6.65% and -7.05%
Cn1cnc([N+](=O)[O-])c1Sc1nc2cc(Cl)c(F)cc2[nH]1,-35.6%,-27.9%,-31.9%,8.5%,-25.1%,-29.4%
N=C(N)SCCc1cn2ccccc2n1,-5.45%,-45.9%,-17.1%,3.65%,-15.8%,1.05%
CC(C)CCCC(C)C1CCC2C3CC=C4CC(OC(=O)Nc5ccc(S(=O)(=O)NC6CCCCC6)cc5)CCC4(C)C3CCC12C (centres undefined),-1.85%,-4.35%,12.7%,-38.1%,-12.4%,8.25%

SMILES,growth inhibition [1],growth inhibition [2],growth inhibition [3],growth inhibition [4],growth inhibition [5],growth inhibition [6]
COc1cc2c(cc1OC)NC(=O)NC(Cc1ccc3c(c1)OCO3)CC2 (centres undefined),20.6%,10.8%,13.8%,-47%,22.3%,27.3%
CCOC(=O)c1ccc(NC(=S)Nc2ncccc2C)cc1,15.8%,11.4%,42.5%,-3.3%,34.3%,21.2%
COC(=O)C1NC(=O)C(N2C(=O)c3ccccc3C2=O)=CSC1(C)C (centres undefined),-15.8%,-3.05%,1.15%,-11.6%,-48%,-7.2%
CC1(C)C2CCC3(C2)CS(=O)(=O)N2OC231 (centres undefined),6.55%,-35.9%,-31.1%,-20.1%,-26.9%,-9.7%
NC(COC(=O)NCCCl)C(=O)O (centres undefined),12.7%,-6.95%,-0.35%,-11.5%,22.1%,18.6%
CSc1c(C)n2c3c(cccc13)CCC2,-9.7%,-6.6%,-3.8%,-36.7%,1.35%,3.3%
Cc1ccc(C)n1-n1c(Cc2ccc(Cl)cc2)n[nH]c1=O,8.5%,3.05%,16%,8.05%,-4.4%,13.1%
O=C1CSC(c2cccc([N+](=O)[O-])c2)N1c1nncs1 (centres undefined),8.55%,11.7%,6.8%,5.15%,3.4%,5.5%
Cc1cc2ccccc2c[n+]1CC(O)C[n+]1cc2ccccc2cc1C,-18.9%,-31.1%,-36.4%,-27.7%,-45%,-0.8%
CCC(=O)NC(Nc1ccccc1F)(C(F)(F)F)C(F)(F)F,-29.2%,-18.2%,-18.1%,-4%,-41.9%,-35.9%
Nc1n[n+](-c2cccc([N+](=O)[O-])c2)no1,32.4%,16.4%,69.5%,5.3%,81.4% (active),32.5%
CN(C)N1C(=O)S/C(=C\c2ccc([N+](=O)[O-])cc2)C1=O,-24.4%,-14.3%,1.15%,6.3%,-4.1%,-16.2%
CCCCCCCCCC(=O)Oc1cccc2c1CC(C[Se]c1ccccc1)C(=O)O2 (centres undefined),2.1%,-0.3%,-0.85%,-3.05%,-2.05%,5.7%
CC/C=C/C(=O)CC(O)(C(F)(F)F)C(F)(F)F,-30.9%,9.1%,12.5%,-20.9%,-29.8%,-20.8%
COc1ccc(-c2oc3c(CC(=O)O)cccc3c(=O)c2OC)cc1,-8.75%,-15.3%,-25.3%,-14.4%,-12.7%,-12.3%
Cc1ccc(C=NC23CC4CC(CC(C4)C2)C3)cc1,-3.3%,-28.6%,-24.2%,-24.9%,-35.9%,-20.4%
CCOC(=O)CC(CC(=O)OCC)NC(=O)c1ccc(N(C)C(=O)OCc2ccccc2)cc1,40.1%,5.55%,34.9%,32.9%,14.7%,39.9%
O=c1c2c3c(sc2nc2n1N=C(c1ccc(Cl)cc1)CS2)CCCC3,-23.6%,6.05%,-37.9%,1.8%,-12.1%,-16.6%
CN(C)c1ccccc1C(=O)N/N=C\c1ccc(-c2ccccc2)cc1,7.05%,4.95%,0.6%,12.3%,0.35%,19.6%
